# Results: PubChem BioAssay (NCI)
# Compounds without any hit were thinned out: in the full panel of roughly 83,000, 20% have a hit.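 Assay: single dose, 48 h. Readout: percent growth (0 = no net growth; negative = cell death). Active: <10.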 Values without a mark were called inactive.
# Test system: HS 578T breast
# Test: NCI-60 one-dose screen, 48 h (100 = growth as untreated, 0 = no growth, -100 = all killed)
# Conditions: 10 µM unless noted
row,Compound,growth [%]
1,COc1cc(NC(=O)NCc2ccco2)ccc1-c1ccc(NC(=O)NCc2ccco2)cc1OC,59.4
2,COc1cccc(/C=N/Nc2nc3ccccc3s2)c1OC,97.9
3,O=C(N/N=C/c1ccc(Cl)cc1Cl)c1ccccc1Nc1cccc(C(F)(F)F)c1,49.3
4,COc1ccc(NS(=O)(=O)N2CCCCC2)cc1,108
5,O=c1c2ccccc2c2nccn2c2cc(Cl)ccc12,77.1
6,COc1ccc(-c2ccc(O)c(C(=O)/C=C/c3cc(OC)c(OC)c(OC)c3)c2)cc1,113
7,Cn1cnc([N+](=O)[O-])c1Sc1nc(N)nc2nc[nH]c12,65.6
8,Cc1cc(=O)oc2cc(OCCn3c(C)nn(-c4ccc(Cl)cc4)c3=O)ccc12,34.8
9,CCN(CC)c1ccc(N=C2C=CC(=O)C=C2NC(C)=O)cc1,104
10,CC1CN(C2CCCCC2)C(=O)NC1=O (configuration not stated),110
11,COc1ccc2cc(C3=CC(=O)CCC3)ccc2c1,116
12,COc1ccc(Cl)cc1Nc1nc(C(F)(F)F)ccc1C(=O)N/N=C/c1c(Cl)cccc1Cl,54.3
